Results on eight compounds are retold here after PubChem BioAssay (Tox21).

Assay [1] can be described thus: A CellTox Green Cytotoxicity Assay to monitor cytotoxicity in HEK293 cells - 32 hour (AID 1224881). Also: nearly all actives have a fitted effect of over 40% in size. Also: potency is read from the fitted curve at half-maximal effect. An outline of the steps: (§1)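 HEK293 cells premixed with CellTox Green dye were seeded at 600 cells/well and left 5 h at 37 C/5% CO2 before pin transfer of 23 nL compound in DMSO. Fluorescence from dye bound to dead-cell DNA was read during 40 h treatment.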
Assay [2] in a line: A CellTox Green Cytotoxicity Assay to monitor cytotoxicity in HepG2 cells - 0 hour (AID 1224882). Also: nearly all actives have a fitted effect of over 35% in size. The essentials:
(§2)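 HepG2 cells were seeded together with the CellTox Green dye at 600 cells/well, left 5 h at 37 C/5% CO2, then given compounds in DMSO. Fluorescence from dye bound to dead-cell DNA was read repeatedly over 40 h of treatment at 37 C.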

Assay [3] is described as follows: A CellTox Green Cytotoxicity Assay to monitor cytotoxicity in HepG2 cells - 32 hour (AID 1224883). Also: nearly all actives have a fitted effect of over 50% in size. The essentials:
as §2

Assay [4] can be described thus: A CellTox Green Cytotoxicity Assay to monitor cytotoxicity in HEK293 cells - 8 hour (AID 1224884). Also: nearly all actives have a fitted effect of over 35% in size. An outline of the steps:
as §1

Assay [5] in a line: qHTS RealTime-Glo MT Cell Viability Assay in HepG2 cells - 16 hour (AID 1224885). Also: nearly all actives have a fitted effect of over 50% in size. The essentials: (§3)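 HepG2 cells (600/well) were dispensed with RealTime-Glo reagents, incubated 5 h at 37 °C, then treated with compounds in DMSO for up to 40 h. Nonlytic NanoLuc luminescence reflecting viable cells was read at each stated time point.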
On the technique in general: qHTS replaces the single test concentration by a dilution series.

Assay [6] in a line: qHTS RealTime-Glo MT Cell Viability Assay in HEK293 cells - 24 hour (AID 1224886). Also: top concentration of the series differs between compounds; nearly all actives have a fitted effect of over 50% in size. The essentials: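 HEK293 cells seeded with NanoLuc/prosubstrate reagent, rested 5 h at 37 C, then dosed and kept at 37 C up to 40 h. Nonlytic real-time luminescence from viable cells read at 0, 8, 16, 24, 32 and 40 h.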
The nature of assay [7]: qHTS RealTime-Glo MT Cell Viability Assay in HEK293 cells - 8 hour (AID 1224887). Also: top concentration of the series differs between compounds; nearly all actives have a fitted effect of over 50% in size. An outline of the steps: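 HEK293 cells mixed with RealTime-Glo reagents (NanoLuc plus cell-permeant prosubstrate) at 600 cells/well, preincubated 5 h at 37 C/5% CO2, then given 23 nL compound in DMSO. Nonlytic luminescence from viable cells was read at 0, 8, 16, 24, 32 and 40 h.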
Assay [8] can be described thus: A CellTox Green Cytotoxicity Assay to monitor cytotoxicity in HEK293 cells - 16 hour (AID 1224888). Also: nearly all actives have a fitted effect of over 35% in size. An outline of the steps:
as §1

Assay [9] is described as follows: A CellTox Green Cytotoxicity Assay to monitor cytotoxicity in HepG2 cells - 8 hour (AID 1224890). Also: nearly all actives have a fitted effect of over 45% in size. The essentials:
as §2

Assay [10] can be described thus: qHTS assay to identify small molecule antagonists of the estrogen receptor alpha (ER-alpha) signaling pathway using the BG1 cell line in the presence of 0.1 nM 17-beta-estradiol - cell viability counter screen (AID 1259241). Also: nearly all actives have a fitted effect of over 40% in size. An outline of the steps: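 Viability in VM7Luc4E2 cells after 22 hr compound exposure under 0.1 nM 17beta-estradiol stimulation, by CellTiter-Fluor.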

A short description of assay [11]: qHTS assay to identify small molecule antagonists of the androgen receptor (AR) signaling pathway using the MDA cell line in the presence of 0.5 nM R1881 - cell viability counter screen (AID 1259242). Also: nearly all actives have a fitted effect of over 45% in size. An outline of the steps: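 MDA-kb2 cells (human breast carcinoma, stably carrying MMTV-luciferase reporter) were exposed to compounds with 0.5 nM R1881 (final) for 16 hr at 37C, 0% CO2; viability then read as live-cell protease fluorescence (CellTiter-Fluor, 30 min) in the same wells.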

Assay [12] has as its target Estrogen receptor (Homo sapiens) (UniProt P03372). In words: qHTS assay to identify small molecule antagonists of the estrogen receptor alpha (ER-alpha) signaling pathway using the BG1 cell line in the presence of 0.1 nM 17-beta-estradiol (AID 1259244). Also: nearly all actives have a fitted effect of over 50% in size. An outline of the steps: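 VM7Luc4E2 cells (endogenous full-length ER-alpha, stable 4xERE-luciferase) were grown 5 days in phenol red-free medium with charcoal-stripped FBS, then exposed 22 h at 37C to compounds plus 0.1 nM (final) 17beta-estradiol; ONE-Glo luminescence read-out.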

A short description of assay [13]: qHTS assay to identify small molecule HDAC inhibitors (AID 1259364). Also: top concentration of the series differs between compounds; nearly all actives have a fitted effect of over 45% in size. The essentials:
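Wild-type HCT-116 cells were plated overnight, exposed to compounds for 2 h at 37 °C, then given HDAC-Glo class I/II luminogenic reagent for 30 min at room temperature before luminescence was read.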

Assay [14] can be described thus: qHTS assay to identify small molecule HDAC inhibitors - cell viability counter screen (AID 1259365). The essentials:
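Cytotoxicity was gauged in wild-type HCT-116 cells after a brief 2hr treatment with DMSO-dissolved compounds at 37C and 5% CO2, using CellTiter-Glo luminescence developed for 30min at room temperature.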

Assay [15] in a line: qHTS assay to identify small molecule agonists of the sonic hedgehog signaling (Shh) pathway - cell viability counter screen (AID 1259366). Also: nearly all actives have a fitted effect of over 50% in size. Also: potency is read from the fitted curve at half-maximal effect. The essentials: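 Stable Gli1-Luc NIH/3T3 clone, 2,000 cells/well. Compound exposure 24hr at 37C. Read-out: CellTiter-Fluor fluorescence.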
Assay [16] can be described thus: qHTS assay to identify small molecule antagonists of the sonic hedgehog signaling (Shh) pathway - cell viability counter screen (AID 1259367). Also: nearly all actives have a fitted effect of over 55% in size. Also: potency is read from the fitted curve at half-maximal effect. The essentials:
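NIH/3T3-derived Gli1-Luc reporter cells, 2,000/well, plated 4 hr before compound addition, then stimulated with conditioned medium for 24 hr at 37C. Viability measured in the same wells by CellTiter-Fluor fluorescence, reagent added at 23 hr for 1 hr.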

Assay [17] is described as follows: qHTS assay to identify small molecule agonists of the sonic hedgehog signaling (Shh) pathway (AID 1259368; calls by dose curve; also: series mostly up to about 92 µM; nearly all actives have a fitted effect of over 15% in size). An outline of the steps:
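NIH/3T3-derived 3T3Gli1-Luc cells carrying a stably integrated Gli1 response element–firefly luciferase reporter were plated, left 4 hr at 37 C, then given compounds in DMSO for 24 hr. Luminescence was read 30 min after adding luciferase reagent.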

Assay [18] can be described thus: qHTS RealTime-Glo MT Cell Viability Assay in HepG2 cells - 0 hour (AID 1224889). Also: nearly all actives have a fitted effect of over 50% in size. The essentials: as §3
A short description of assay [19]: qHTS assay to identify small molecule phospholipidosis (PLD) inducers (AID 1259344; active = well fitted curve in the direction sought with a large enough effect; an effect the other way counts as inactive or inconclusive). An outline of the steps:
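HepG2 cells, 900/well, treated with compound plus LipidTOX Red for 24 h at 37 C; amiodarone positive and DMSO negative controls. Fixed with paraformaldehyde/Hoechst, then high-content imaging scored LipidTOX pit count and integrated intensity per well and per cell.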

In assay [20] the target is Androgen receptor (Homo sapiens) (UniProt P10275). In words: qHTS assay to identify small molecule antagonists of the androgen receptor (AR) signaling pathway using the MDA cell line in the presence of 0.5 nM R1881 (AID 1259243). Also: nearly all actives have a fitted effect of over 50% in size. The essentials: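 MDA-kb2 human breast carcinoma cells carrying an MMTV-luciferase reporter (AR- and GR-responsive) were plated, rested 5 hr at 37C, dosed with compounds, then stimulated with 0.5 nM R1881 (final) for 16 hr; luminescence was read after ONE-Glo.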
Chain of Androgen receptor (Homo sapiens) (P10275 whole entry, looked up): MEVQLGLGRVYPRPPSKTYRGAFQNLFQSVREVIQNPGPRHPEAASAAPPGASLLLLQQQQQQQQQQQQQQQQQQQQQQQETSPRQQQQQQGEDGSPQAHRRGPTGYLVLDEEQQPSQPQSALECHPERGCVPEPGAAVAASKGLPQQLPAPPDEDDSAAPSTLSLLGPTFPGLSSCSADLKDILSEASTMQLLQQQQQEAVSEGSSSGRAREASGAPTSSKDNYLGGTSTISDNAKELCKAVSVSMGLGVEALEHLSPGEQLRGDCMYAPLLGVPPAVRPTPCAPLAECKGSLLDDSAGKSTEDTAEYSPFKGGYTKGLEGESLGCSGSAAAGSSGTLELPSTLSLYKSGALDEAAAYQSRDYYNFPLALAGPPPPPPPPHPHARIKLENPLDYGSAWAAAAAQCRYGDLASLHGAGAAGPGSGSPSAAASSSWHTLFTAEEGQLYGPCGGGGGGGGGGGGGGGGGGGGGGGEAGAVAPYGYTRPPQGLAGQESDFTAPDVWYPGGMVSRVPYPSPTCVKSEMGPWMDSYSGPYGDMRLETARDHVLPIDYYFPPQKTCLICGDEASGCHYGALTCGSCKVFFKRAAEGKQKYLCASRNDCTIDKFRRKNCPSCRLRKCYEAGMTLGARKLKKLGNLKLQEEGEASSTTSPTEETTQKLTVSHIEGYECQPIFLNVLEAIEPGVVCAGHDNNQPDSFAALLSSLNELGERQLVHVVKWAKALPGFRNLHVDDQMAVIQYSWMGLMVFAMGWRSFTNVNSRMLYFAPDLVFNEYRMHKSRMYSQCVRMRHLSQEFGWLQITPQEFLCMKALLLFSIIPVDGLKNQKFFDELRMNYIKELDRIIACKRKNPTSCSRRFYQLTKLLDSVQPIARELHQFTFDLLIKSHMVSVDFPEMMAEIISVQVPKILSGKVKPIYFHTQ

Inconclusive results are not listed. Some structures have more than one record in an assay (separate samples or runs), and their calls can disagree. Calls of active or inactive are those of the source. Unless noted, calls follow the shape of the dose curve; as a rule, active = well fitted curve in the direction sought with a large enough effect in the repeat runs; inconclusive = weak or mixed curves; inactive = no such curve, though single readings can be large; an effect the other way counts as inactive or inconclusive.

Chain of Estrogen receptor (Homo sapiens) (P03372 whole entry, looked up): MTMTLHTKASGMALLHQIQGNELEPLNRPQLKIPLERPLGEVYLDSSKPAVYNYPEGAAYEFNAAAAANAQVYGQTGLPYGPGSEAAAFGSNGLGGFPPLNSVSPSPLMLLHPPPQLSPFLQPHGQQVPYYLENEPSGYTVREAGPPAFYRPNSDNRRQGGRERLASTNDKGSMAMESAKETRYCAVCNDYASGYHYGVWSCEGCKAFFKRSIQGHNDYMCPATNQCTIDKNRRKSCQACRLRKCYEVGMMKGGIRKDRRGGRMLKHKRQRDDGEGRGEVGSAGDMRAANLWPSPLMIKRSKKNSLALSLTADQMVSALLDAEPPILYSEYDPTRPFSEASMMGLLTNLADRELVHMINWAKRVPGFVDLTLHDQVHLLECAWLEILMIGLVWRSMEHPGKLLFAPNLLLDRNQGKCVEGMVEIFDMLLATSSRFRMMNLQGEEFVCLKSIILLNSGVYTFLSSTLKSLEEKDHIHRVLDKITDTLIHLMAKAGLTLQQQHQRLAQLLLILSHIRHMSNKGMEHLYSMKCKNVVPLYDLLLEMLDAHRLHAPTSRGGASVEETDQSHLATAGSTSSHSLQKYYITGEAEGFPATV

Regarding `Cc1ccccc1C(OCCN(C)C)c1ccccc1` (stereo not drawn), the Potency result in [1], in assay [2], in assay [3], in assay [4], in assay [5] and in assay [6] was “inactive” in each case. Moreover, the Potency entry in [7], in assay [8], in assay [9], in [10], in assay [11] and in [12] was “inactive” in each case. For the same compound, the Potency result in assay [13], in [15] and in assay [16] was “inactive” in each case. Also, the outcome in [14] and in assay [17] was inactive.
On to `CCCCOC(=O)CC(CC(=O)OCCCC)(OC(C)=O)C(=O)OCCCC`, for which the Potency result in assay [1], in assay [2], in assay [3], in [4], in [5] and in [6] was “inactive” throughout. For the same compound, the Potency result in assay [7], in [8], in assay [18], in assay [9], in assay [10] and in assay [13] was “inactive” each time. In addition, the Potency entry in assay [15] and in assay [16] was “inactive” throughout. In addition, the result in assay [19], in assay [14] and in assay [17] was inactive.
Take `CC(O)C(=O)O` (stereo not drawn): the Potency entry in [1], in [2], in assay [3], in assay [4], in [5] and in [6] was “inactive” each time. Further, the Potency entry in [7], in [8], in assay [9], in assay [10], in assay [12] and in assay [13] was “inactive” throughout. Also, the Potency entry in [15] and in assay [16] was “inactive” throughout. In addition, the outcome in assay [19], in [14] and in assay [17] was inactive.
As for `O=C(c1ccccc1)C(O)c1ccccc1` (stereo not drawn), the Potency entry in assay [1], in assay [2], in assay [3], in assay [4], in [5] and in assay [6] was “inactive” each time. Besides, the Potency entry in assay [7], in [8], in assay [9], in [10], in [11] and in assay [13] was “inactive” throughout. In addition, the Potency entry in assay [15] and in [16] was “inactive” in each case. Further, the outcome in assay [19], in assay [14] and in assay [17] was inactive.
Consider `Nc1ccc(S(=O)(=O)c2ccc(N)cc2)cc1`, for which the Potency entry in [1], in assay [2], in assay [3], in [4], in assay [6] and in assay [7] was “inactive” throughout. Besides, the Potency entry in [8], in [18], in [9], in assay [10], in [11] and in assay [12] was “inactive” in each case. Moreover, the Potency result in assay [13], in assay [15] and in assay [16] was “inactive” each time. The outcome in assay [19], in assay [14] and in assay [17] was inactive.
With `Cc1cc(=O)n(-c2ccccc2)n1C`, in [1], the Potency was 44.8 µM (active) and inactive. For the same compound, the Potency entry in assay [2], in assay [3], in [4], in assay [5], in [6] and in [7] was “inactive” throughout. Moreover, the Potency result in [9], in [10], in assay [11], in [20], in assay [12] and in [13] was “inactive” each time. For the same compound, the Potency entry in assay [15] and in assay [16] was “inactive” throughout. Moreover, the result in [19], in [14] and in [17] was inactive.
For the compound `NC(N)=O`, the Potency result in assay [1], in assay [2], in assay [3], in assay [4], in [6] and in assay [7] was “inactive” in each case. Also, the Potency result in assay [8], in assay [9], in assay [10], in assay [11], in assay [12] and in assay [13] was “inactive” each time. Also, the result in assay [19], in assay [14] and in assay [17] was inactive. Besides, the Potency is 23 µM (active) and inactive in [15]; 16.3 µM (active) and inactive in [16].
As for `Cc1ccc(S(=O)(=O)NC(=O)NN2CCCCCC2)cc1`, the Potency result in assay [1], in assay [2], in assay [3], in [4], in [6] and in [7] was “inactive” each time. For the same compound, the Potency entry in assay [8], in assay [18], in assay [9], in [10], in [12] and in [13] was “inactive” throughout. Further, the Potency entry in assay [15] and in [16] was “inactive” each time. The compound was classed as inactive in assay [19], in [14] and in assay [17].
